Measured values taken from PubChem BioAssay (NCI).
Compounds without any hit were thinned out: in the full panel of roughly 79,000, 15% have a hit. A number with no mark means an inactive call. The source made the active and inactive calls. No stated cut-off is given here; in the data, active means growth inhibition above about 70%; inactive means the rest.

Columns and labels:
[1] = NCI Yeast Anticancer Drug Screen. Data for the rad50 strain (AID 155);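 further: 0% = growth of vehicle-only cultures of the same strain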; details: S. cerevisiae rad50 strain growth inhibition; at 50.0 µM; stronger effect = higher value
Procedure, shortened: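 A DNA repair-deficient yeast mutant serves as the test organism; compound-induced growth inhibition is calculated against vehicle-treated cells.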

[2] = NCI Yeast Anticancer Drug Screen. Data for the mec2-1 strain (AID 157); details: S. cerevisiae mec2-1 strain, at 50.0 µM, stronger effect = higher value
Procedure, shortened: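 mec2-1 yeast strain, carrying an alteration in DNA damage repair or cell cycle control, was exposed to compounds; growth inhibition was measured relative to vehicle-treated controls.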

[3] = NCI Yeast Anticancer Drug Screen. Data for the sgs1 mgt1 strain (AID 161);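 further: 0% = growth of cultures given vehicle only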; details: S. cerevisiae sgs1 mgt1 strain, at 50.0 µM, stronger effect = higher value
Procedure, shortened: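 Yeast cells carrying a defined DNA-repair defect were exposed to test compounds. Growth inhibition was measured relative to vehicle-treated controls.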

[4] = NCI Yeast Anticancer Drug Screen. Data for the cln2 rad14 strain (AID 165);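 further: 0% = growth equal to vehicle treated cultures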; details: S. cerevisiae cln2 rad14 strain, at 50.0 µM, stronger effect = higher value
Procedure, shortened: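 Yeast carrying cln2 and rad14 alterations (cell cycle control and DNA damage repair) were exposed to compounds. Growth inhibition was measured against vehicle-treated controls.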

[5] = NCI Yeast Anticancer Drug Screen. Data for the bub3 strain (AID 167); details: S. cerevisiae bub3 mutant strain, at 50.0 µM, stronger effect = higher value
Procedure, shortened: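 Inhibition values come from growth of compound-treated mutant yeast normalised to vehicle-treated controls.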

[6] = NCI Yeast Anticancer Drug Screen. Data for the mlh1 rad18 strain (AID 175); details: S. cerevisiae mlh1 rad18 strain growth inhibition; at 50.0 µM; stronger effect = higher value
Procedure, shortened: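 Growth inhibition of the yeast strain was measured after compound exposure and expressed relative to vehicle-treated controls. The strain carries defined defects in DNA damage repair.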

Structure (SMILES)	growth inhibition [1]	growth inhibition [2]	growth inhibition [3]	growth inhibition [4]	growth inhibition [5]	growth inhibition [6]
CCOC(=O)c1cc(Cl)nc(Cl)c1	6.95%	-16.6%	-1.8%	-3.15%	4.5%	-10.4%
CCCCCCCC(=O)OC(CC)CCCC (configuration not stated)	5.25%	-9.9%	1.5%	8.35%	3.6%	-1.2%
COc1cc2c(NCCCCCCO[N+](=O)[O-])ncnc2c(OC)c1OC	26.6%	-5.7%	40.8%	43.8%	39%	30.6%
C[N+](C)(C)CCOC(=O)c1ccccc1CCl	19.8%	8.35%	31.6%	50.1%	97.3% (active)	-17.1%
Cc1cc2ncn(C3CCCO3)c2cc1C (configuration not stated)	6.35%	-6.1%	-14.3%	3.45%	3.7%	-23.1%
N#Cc1ccc(OCCSCCCCCCCCCCSCCOc2ccc(C#N)cc2)cc1	-16.8%	-20.9%	-19.8%	-6.05%	-1%	-15.8%
CCOC(=O)C(NC(C)=O)C(O)c1ccccc1 (configuration not stated)	-8.85%	-16.2%	-2%	-24.6%	-37.4%	-9.95%
Cc1ccccc1C(=O)N1CCOCC1	-10.9%	3.7%	-0.1%	-13.4%	16.1%	21.4%
Cc1cc2c(cc1Cl)S(=O)(=O)OC(c1ccc([N+](=O)[O-])cc1)=N2	-3.25%	-4.3%	-0.1%	0.45%	19.1%	-10.3%
CCCCCCC(=O)OC(C)CC(C)C (configuration not stated)	6.25%	2.75%	-0.75%	-11.2%	-3.7%	24.2%
S=c1nc[nH]c2c1ncn2Cc1ccccc1	5.55%	4.25%	-14.3%	1.3%	4.9%	2.35%
CCCCN(CCCC)CCC(O)c1cc(-c2ccc(C(F)(F)F)cc2)nc(-c2ccc(C(F)(F)F)cc2)c1 (configuration not stated)	24.3%	-4.9%	-37.6%	-8.7%	-55.6%	-41.2%
COc1cc(C)nc2ccc(C(=O)c3ccccc3)cc12	31%	6.1%	31.6%	17.5%	10.4%	48%
CCCNC1CC(n2cc(C)c(=O)[nH]c2=O)OC1CO (configuration not stated)	-11.4%	-7.85%	-25.3%	-14.7%	-31.8%	-26.8%
CC(=O)Oc1cccc2c1C(=O)c1ccccc1C2=O	30%	5.3%	22.4%	-4.2%	11.3%	-10%
CC1=C(CCC(C)N)C(C)(C)CCC1 (configuration not stated)	29%	14.7%	28%	7.75%	11.4%	12.8%
CCOc1ccc(Nc2nc(C(Cl)(Cl)Cl)cc(C(Cl)(Cl)Cl)n2)cc1CN(CC)CC	98.2% (active)	99.1% (active)	99% (active)	98.1% (active)	98% (active)	98.8% (active)
CC1=C(C(c2ccccc2)c2ccccc2)C(=O)c2ccccc2C1=O	-3.35%	-6.5%	1.45%	1.5%	-31.8%	-0.7%
CCn1c(=O)c2c3ccc(O)cc3[nH]c2c2ccc(O)cc21	-63.7%	-74.6%	-4.8%	-14.6%	-23.8%	-43.5%
Fc1cccc(C2SCc3nc4cc5ccccc5cc4n32)c1 (configuration not stated)	-21.8%	-1.25%	8.8%	-0.45%	-19.7%	-9.65%
O=C([O-])[C+](C=Cc1cccc2ccccc12)C(=O)O	9.05%	-5.4%	8.35%	5.35%	3.35%	31.3%

Structure (SMILES)	growth inhibition [1]	growth inhibition [2]	growth inhibition [3]	growth inhibition [4]	growth inhibition [5]	growth inhibition [6]
CCCCCCCCCC1CC(=O)OC23CCCC(=O)C12O3 (configuration not stated)	-10.8%	-32%	9.2%	15.8%	-8%	-17.6%
O=C(NNC(=O)c1ccc(Cl)cc1Cl)c1ccccc1	-13.8%	0.2%	-4.75%	-9.9%	-9.2%	-7.8%
Nc1ccccc1SC1CC(=O)N(c2ccc(Oc3ccc(Cl)cc3)cc2)C1=O (configuration not stated)	25.6%	12.2%	13.8%	-12.2%	-0.15%	2.55%
CN(Cc1cnc2nc(N)nc(N)c2n1)c1ccc(C(=O)NC(CCC(=O)OCc2cc3c(cc2Cl)OCO3)C(=O)OCc2cc3c(cc2Cl)OCO3)cc1 (configuration not stated)	16.9%	58.3%	42%	44.6%	-8.6%	46.2%
COc1cccc(C(=O)C(CCC#N)c2ccccc2)c1 (configuration not stated)	24.8%	18.5%	31.4%	20.9%	42.8%	9.75%
C[CH2][Ge]([CH2]C)[CH2]C.C[CH2][Ge]([Cl])[CH2]C	76.3% (active)	3.45%	52.9%	-10.2%	41.8%	74.5% (active)
COC(=O)c1ccccc1NC(=O)Nc1ccc(F)c([N+](=O)[O-])c1	3.75%	22.9%	3.15%	0.85%	11.6%	-10.9%
CCOC(=O)Nc1cccc(Cl)c1Cl	-31.1%	-39.1%	-22.4%	6.75%	-27.9%	-8%
CN1C2CCC1CC(OC(c1ccccc1)c1ccccc1)C2 (configuration not stated)	11.1%	4.05%	-15.4%	0.25%	2.7%	5.1%
c1ccc(COc2ccc3c(c2)CN(Cc2ccccc2)CO3)cc1	-21.1%	-28.9%	33.6%	-18.6%	62.2%	-9.1%
CCOC(=O)c1cnc(SC)nc1Nc1cccc(C)c1	-13.4%	-10.4%	-11.9%	-18.1%	9.1%	-36.1%
CSc1nc(C=O)nc(SC)n1	1.25%	-12%	9.1%	-11.3%	3.45%	-17.1%
CN(c1ccccc1)S(=O)(=O)c1ccc(Cl)cc1	38%	19.1%	32.1%	11.4%	43.2%	25.9%
COC(=O)C1CCC2C3CCCCC3CCC2C1(C)C(=O)OC (configuration not stated)	-7.6%	2%	-4.55%	-28.4%	5.7%	2.05%
O=Nc1ccc(O)cc1Cc1ccccc1	-10.4%	-5.95%	-19.8%	-5.3%	5.1%	-1.5%
O=S1(=O)C=Cc2ccccc2CC1	-4.15%	-12.2%	-22.4%	-10.8%	0.9%	-27.8%
COc1ccc(N2NC(c3ccccc3)(c3ccccc3)C(C)C2=O)cc1 (configuration not stated)	48.2%	17.1%	40.4%	5.2%	51.2%	40.1%
N#CCSCC(N)C(=O)O (configuration not stated)	-11.1%	-15.2%	-1.1%	-6.75%	-19.6%	-4.8%
Cc1ccccc1SC(c1ccccc1)(c1ccccc1)c1ccccc1	-11.2%	-25.3%	-0.2%	-6.55%	-6.1%	-37.8%
CC(=O)N1C(=O)NC(=O)C1(C)c1cccs1 (configuration not stated)	23.2%	-8.9%	2.9%	-75.1%	2%	1.2%
O=C1CSC(=S)N1c1ccco1	3.4%	-20.1%	17.9%	20.7%	-13.1%	2.85%
